Screening results (PubChem)
The list is not random: actives were taken first. Their share in the collection is about 3.5%.
GPR151 ag = activators of human GPR151, primary screen, cell-based, PathHunter beta-arrestin, luminescence | G-protein coupled receptor 151 (Homo sapiens), Q8TDV0 | PathHunter beta-arrestin GPR151 cells | activation, % at 11.2 µM | actives 1% (n = 650,000); in the data active means activation above about 4.9%;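 further: 0% = median of compound wells and 100% = cells with positive control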
FBW7 act = FBW7 E3 ligase activators, primary screen, biochemical, AlphaScreen, human; F-box/WD repeat-containing protein 7 (Homo sapiens), Q969H0; AlphaScreen FBW7–phospho-cyclin E peptide binding, activator screen; normalized activity (activation), % at 26.1 µM; actives 0.13% (n = 650,000); in the data active means normalized activity above about 1.9%;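 further: purified mutant Fbw7 with reduced substrate affinity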
TEAD-YAP inh = TEAD-YAP interaction inhibition, primary screen, TEAD-YAP interaction inhibitor project, luminescence, HEK-TIYL cells. TEAD-Gal4/YAP UAS-luciferase luminescence. inhibition, % at 9.12 µM. actives 1.4% (n = 640,000). AID 1259422, 2018; in the data active means inhibition above about 32%;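 further: 0% = median of test compound wells and 100% = reference inhibitor wells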
MITF inh = MITF inhibitors, primary screen, biochemical, AlphaScreen, human; inhibition, % at 2.6 µM; Microphthalmia-associated transcription factor (Homo sapiens), O75030; actives 0.91% (n = 650,000); AID 1259374, 2018; AlphaScreen MITF homodimerization, bead proximity signal; in the data active means inhibition above about 50%;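 further: 0% = vehicle wells with protein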
Target sequence (O75030 whole entry, looked up): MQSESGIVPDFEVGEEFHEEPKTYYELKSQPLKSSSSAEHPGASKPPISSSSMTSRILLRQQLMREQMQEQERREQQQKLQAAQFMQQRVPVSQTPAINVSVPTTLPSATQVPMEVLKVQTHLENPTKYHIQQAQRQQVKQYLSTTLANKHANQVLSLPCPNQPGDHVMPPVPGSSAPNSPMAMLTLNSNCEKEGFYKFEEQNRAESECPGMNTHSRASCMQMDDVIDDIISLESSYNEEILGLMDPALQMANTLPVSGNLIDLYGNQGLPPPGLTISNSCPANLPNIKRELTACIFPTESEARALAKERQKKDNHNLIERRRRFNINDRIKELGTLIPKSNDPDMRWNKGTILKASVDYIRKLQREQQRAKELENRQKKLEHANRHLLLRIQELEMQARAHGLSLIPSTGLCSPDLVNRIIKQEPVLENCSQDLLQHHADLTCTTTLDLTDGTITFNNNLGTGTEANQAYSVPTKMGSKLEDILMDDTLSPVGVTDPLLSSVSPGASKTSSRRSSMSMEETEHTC
Numbers without * were called inactive.

Screening CC(=O)N1CCN(Cc2ccc3c(c2)CN(C(=O)Cc2cc(F)cc(F)c2)CCO3)CC1 returned GPR151 ag 0, FBW7 act 0, TEAD-YAP inh -10 and MITF inh -2.
CC(C)(CO)NC(=O)C12CC3CC(CC(Cl)(C3)C1)C2 was read as GPR151 ag 0, FBW7 act 0, TEAD-YAP inh 5 and MITF inh 6.
`Cc1ccccc1C(=O)NCCN1CCn2cc(OCc3ccccc3)c(=O)cc2C1=O` gave GPR151 ag 2, FBW7 act 0, TEAD-YAP inh 2 and MITF inh 8.
O=C(C1CC1)N1CCc2cc(Br)cc(S(=O)(=O)Nc3cccc(F)c3)c21 was read as GPR151 ag 1, FBW7 act 0, TEAD-YAP inh 42* and MITF inh 11.
Screening Nc1nc(Nc2nccc3ccccc23)nc2c1ncn2Cc1ccc(C(F)(F)F)cc1 returned GPR151 ag -1, FBW7 act 0, TEAD-YAP inh -7 and MITF inh 9.
Screening COc1ccc(-c2cc(N)n(S(=O)(=O)c3ccc(Cl)cc3)n2)cc1OC returned GPR151 ag 0, FBW7 act 0, TEAD-YAP inh -6 and MITF inh -2.
`CCN(CC)C(=O)C1CCCN(c2nc(Nc3cc(OC)c(OC)c(OC)c3)c3ncn(C(C)C)c3n2)C1` (stereo not drawn) gave GPR151 ag 0, FBW7 act 0, TEAD-YAP inh 34* and MITF inh 13.
Screening Cc1ccc2nc(Nc3nc(C)c(C)c(=O)[nH]3)nc(C)c2c1 returned GPR151 ag 0, FBW7 act 0, TEAD-YAP inh -32 and MITF inh 4.
Oc1ccc(N=Cc2ccc[nH]2)cc1N=Cc1ccc[nH]1 was read as GPR151 ag 2, FBW7 act 0, TEAD-YAP inh -2 and MITF inh 87*.
O=C(NCCN1CCOCC1)c1cccc(-n2ncc3ccc(-c4ccncc4)cc32)c1 was read as GPR151 ag -1, FBW7 act 0, TEAD-YAP inh -13 and MITF inh 0.
For Oc1cccnc1NC(c1ccccc1F)c1ccc2cccnc2c1O (stereo not drawn) the results were GPR151 ag 1, FBW7 act 0, TEAD-YAP inh 36* and MITF inh 45.
For CC(C)(C)c1ccc(-c2noc(CCC(=O)NC3CCCC3)n2)cc1 the results were GPR151 ag 1, FBW7 act 0, TEAD-YAP inh 64* and MITF inh 8.
O=C(Nc1nnc(C2CCCCC2)s1)C1CC1 was read as GPR151 ag 1, FBW7 act 0, TEAD-YAP inh 1 and MITF inh 7.
For CCOC(=O)c1nn(-c2ccc3c(c2)OCCO3)cc1O the results were GPR151 ag -4, FBW7 act 0, TEAD-YAP inh 43* and MITF inh -9.
`O=C1CCC(N2CCCC2)CCN1Cc1ccccc1Cl` (stereo not drawn) gave GPR151 ag 0, FBW7 act 0, TEAD-YAP inh 0 and MITF inh 0.
For CCOC(=O)c1c(C)[nH]c(C(=O)N/N=C\c2ccccc2O)c1C the results were GPR151 ag 0, FBW7 act 0, TEAD-YAP inh 35* and MITF inh -1.
For CC(=O)NC(N(C)Cc1ccccc1)C(Cl)(Cl)Cl (stereo not drawn) the results were GPR151 ag 0, FBW7 act 1, TEAD-YAP inh 4 and MITF inh 32.
CS(=O)(=O)c1ccc(-c2ccc3c(c2)CC(CNC(=O)/C=C/c2cccnc2)O3)cc1 (stereo not drawn) was read as GPR151 ag 1, FBW7 act 0, TEAD-YAP inh 39* and MITF inh -1.
Screening O=C(CCl)N(C1CCCC1)C1CCS(=O)(=O)C1 (stereo not drawn) returned GPR151 ag -1, FBW7 act 1, TEAD-YAP inh 65* and MITF inh 4.
`CS(=O)(=O)N(CC(=O)Nc1ccc(F)c(Cl)c1)c1cccc(Br)c1` gave GPR151 ag 0, FBW7 act 0, TEAD-YAP inh 4 and MITF inh -15.
For CCOC(=O)c1ccc(-n2c(C)cc(/C=N/Nc3ccccn3)c2C)cc1 the results were GPR151 ag 1, FBW7 act 0, TEAD-YAP inh -24 and MITF inh 8.
Screening COc1ccc2ccccc2c1/C=C/[N+](=O)[O-] returned GPR151 ag 0, FBW7 act 0, TEAD-YAP inh 49* and MITF inh 22.
For COc1ccc(CNC(=O)c2cnn3c(C)c(Cc4cccc(Cl)c4)c(C)nc23)cc1 the results were GPR151 ag 1, FBW7 act 0, TEAD-YAP inh 21 and MITF inh 7.
`COc1ccc(CC(=O)Nc2nccs2)cc1OC` gave GPR151 ag 4, FBW7 act 0, TEAD-YAP inh 8 and MITF inh 1.
Screening C=CCn1c(Sc2ccc([N+](=O)[O-])cn2)nnc1-c1ccc(OC)cc1 returned GPR151 ag 0, FBW7 act 0, TEAD-YAP inh 48* and MITF inh -7.
For COc1cccc(/C=N/NC(=O)c2cccc(Br)c2)c1O the results were GPR151 ag 0, FBW7 act -1, TEAD-YAP inh 64* and MITF inh 20.
Cc1ccc(OCC(=O)N/N=C/c2cc([N+](=O)[O-])ccc2F)cc1 was read as GPR151 ag -1, FBW7 act 0, TEAD-YAP inh 60* and MITF inh 17.
O=C1NC(=O)N(C2CCCCC2)C(=O)/C1=C\c1ccc(N2CCCC2)cc1 was read as GPR151 ag 1, FBW7 act 0, TEAD-YAP inh 11 and MITF inh 3.
CN(C)CCCNc1ncnc2sc3c(c12)CCCC3 was read as GPR151 ag 2, FBW7 act 0, TEAD-YAP inh -7 and MITF inh -22.
`CCc1nc2nc(C)cc(N3CCN(c4ccccc4OC)CC3)n2n1` gave GPR151 ag -1, FBW7 act 0, TEAD-YAP inh 34* and MITF inh -5.
Screening CC(=O)c1c(C)[nH]c(C(=O)Nc2nc(C)cs2)c1C returned GPR151 ag -2, FBW7 act 0, TEAD-YAP inh 54* and MITF inh -1.
`O=C(Nc1nnc(C23CC4CC(CC(C4)C2)C3)s1)c1cccs1` gave GPR151 ag 0, FBW7 act 0, TEAD-YAP inh 33* and MITF inh 6.
For COc1ccc(NC(=S)N(Cc2ccc(F)cc2)C2CCCCC2)cc1Cl the results were GPR151 ag 0, FBW7 act 0, TEAD-YAP inh -5 and MITF inh -2.
For COc1ccccc1OCC(=O)Nc1ccc(-c2nc3cc4ccccc4cc3[nH]2)cc1 the results were GPR151 ag 1, FBW7 act 0, TEAD-YAP inh -80 and MITF inh -8.
